Data reported in ChEMBL document CHEMBL3988442, “University of Dundee, Small-Polar-MMV Screening Library” (2021).
Screen size: about 69,000 compounds; about 950 (1.4%) showed an effect of 50% or more. This excerpt belongs to a sample that is enriched for strong results.

tested on: Mycobacterium tuberculosis; assay: Cornell M. t heat shock assay; assay type: functional, organism-based; parameters: dose or concentration left out as unconfirmed; note: in the data most compounds retested in dose-response had high values

SMILES	Percent Effect
CN(C)c1ncc(-c2cc(C(=O)NCCO)n(CC3CC3)c2)cn1.O=C(O)C(F)(F)F	-4.821%
Cc1nc(COCC2CN(C(N)=O)Cc3nccn3C2)cs1.O=C(O)C(F)(F)F (centres undefined)	-0.7889%
O=C(c1ccco1)N1CCC(n2nc(-c3ccco3)ccc2=O)CC1	18.57%
O=C(NCCC1=CCCCC1)c1cc(-c2ccc(O)cc2)n[nH]1	57.62%
Cc1cccc(N2CCc3ncc(CNS(C)(=O)=O)n3CC2)n1.O=C(O)C(F)(F)F	-36.69%
Cc1nn(C)cc1CN1CCc2c(nc(-c3ccccn3)[nH]c2=O)C1	2.88%
CCc1ccc2c(C3CN(CC4CCC4)C3)ncn2c1.O=C(O)C(F)(F)F	59.23%
CC(=O)N1N=C(c2ccccc2)OC1C(=O)NCCc1cccc(F)c1 (centres undefined)	26%
CC(C)OCCCN(CC(=O)N1CCNCC1)C(=O)c1cccc(Cl)c1.O=C(O)C(F)(F)F	-0.6086%
Cc1ccc(C(C)N(C)Cc2nc3c(cnn3C)c(=O)[nH]2)c(C)c1 (centres undefined)	-15.24%
CCN(Cc1cccnc1)CC1CCCO1 (centres undefined)	-42.47%
COc1cccc(CNC(C)C)c1OCc1ccc(C)cc1.Cl	4.479%
CN(C)C(=O)c1nc2c(s1)CCCN2Cc1ccccc1	1.043%
COCC(=O)N1CCN(CCn2cccn2)c2nc(C)ccc2C1.O=C(O)C(F)(F)F	-7.36%
c1ccc(Oc2cccc(OC34CCCN(CC3)C4)c2)cc1 (centres undefined)	91.1%
CCN(Cc1noc(C)n1)C(=O)CC1C(=O)NCCN1CC(C)(C)C (centres undefined)	-17.37%
CC(C)n1c2ccccc2c2c1cc(C(=O)O)n2C(=O)N(C)C	64.45%
CC(C)NC(=O)N1CC[C@H]2[C@H]1CCN2c1ncccn1.O=C(O)C(F)(F)F	-6.623%
CCc1n[nH]c(C(=O)NCCn2ccc(C)n2)c1C	-5.809%
COCCC(=O)N1CCCC2(CCCN2Cc2ccccc2F)C1.O=C(O)C(F)(F)F (centres undefined)	-33.92%
Cl.c1ccc(CCNc2cccc(C3CCCNC3)n2)cc1 (centres undefined)	-24.38%
Cc1noc(C)c1CN1C[C@H]2CN(Cc3cccc(F)c3)C[C@H]2C1.O=C(O)C(F)(F)F.O=C(O)C(F)(F)F	1.076%
Cc1nc(CN2CCCC2c2noc(C3CC3)n2)nc2ccccc12 (centres undefined)	27.9%

SMILES	Percent Effect
O=CO.c1cc2nccc(CC3CCCN(C4CCOCC4)CC3)c2cn1 (centres undefined)	-0.8025%
CC(C)c1cc(CN2CCC(CC(=O)O)CC2)no1	6.455%
CC(C)n1c2ccccc2c2c1cc(C(=O)NCCO)n2C(=O)N(C)C	20.51%
CCOCc1cnc2n1CCN(C(=O)c1cn(C)c3ccccc13)C2C (centres undefined)	8.997%
CC1Cc2cc(-c3cncn3CC(=O)NC(C)(C)C)ccc2N1C.Cl (centres undefined)	-7.03%
COc1ccccc1CN1CCCCC1c1n[nH]cc1-c1cc(C)no1.Cl (centres undefined)	14.98%
Cc1cnc(NS(=O)(=O)c2ccccc2)s1	4.612%
CC(=O)c1ccc(NC(=O)c2ccc3c(c2)C2(CCCCC2)CN3)cc1.O=C(O)C(F)(F)F	36.54%
Cc1cc(=O)[nH]c(-n2nc(C)c(CCC(=O)NCC(C)C)c2C)n1	98.01%
Cc1ccc(C(=O)Nc2c(C(=O)N(C)C)nn(C)c2C)cc1	-14.21%
CN(CCO)Cc1cc(Cl)ccc1OCC(O)CN1CCCCCC1 (centres undefined)	54.32%
O=C(C1CCCCO1)N1CCc2ncnc(NCc3ccon3)c2CC1 (centres undefined)	17.45%
CC(=O)N1N=C(c2ccncc2)OC1C(=O)N(C)CCc1ccccc1 (centres undefined)	106%
CC(C)NC(=O)N(Cc1cc(O)nc2ccccc12)C(C)C	-8.593%
CCc1cnc(N2CCC3(CCN(Cc4cccc(C)c4)C3=O)C2)nc1 (centres undefined)	-25.62%
Cc1csc(CN2CCn3c(COc4cccnc4)cnc3C2C)n1.O=C(O)C(F)(F)F.O=C(O)C(F)(F)F (centres undefined)	18.26%
CCN1CC[C@@H]2OC[C@H](C(=O)NCc3cccs3)C[C@@H]2C1	64.41%
CN(CC(=O)N(C)C1CCCCC1)Cc1nc2ccccc2c(=O)[nH]1	97.32%
CNC(=O)[C@H]1C[C@@H]2CN(C(=O)Nc3ccccc3)C[C@H]1O2	-29.03%
O=C(O)C(F)(F)F.O=C(O)C(F)(F)F.c1cncc(OCC2CN(Cc3ccsc3)Cc3nccn3C2)c1 (centres undefined)	-18.26%
Cc1cnn(CC2CCCN2Cc2noc(-c3ccccc3)n2)c1 (centres undefined)	-2.457%
CN(CC1CCCO1)c1nc(-c2cccnc2)nc2c1CCNCC2 (centres undefined)	-30.46%
Cc1cccc(C2CCCN2S(=O)(=O)N(C)C)n1 (centres undefined)	-7.65%

SMILES	Percent Effect
Cn1c(N2CCOCC2)nc2cc(C(=O)N3CCCOCC3)ccc21	-23.59%
Cl.O=C(c1ccccc1)N1CCC2(CC1)CNc1c(F)cccc12	9.544%
CN(C)C(=O)c1ccc2c(c1)N(C)C(CC(=O)NCc1ncc[nH]1)CO2 (centres undefined)	-1.035%
CCOC1COC2(CCN(c3cccc(C)n3)CC2)C1.O=C(O)C(F)(F)F (centres undefined)	-0.3848%
O=C(CN1CCOC(CNc2cccnn2)C1)NCc1cccs1 (centres undefined)	104.8%
CCC(C)N1CCC2(CC1)CN(c1cncnc1)C(=O)CO2.O=C(O)C(F)(F)F (centres undefined)	-21.63%
CC(C)N1CCOCC2(CCCN(C(=O)CCc3cccnc3)C2)C1.O=C(O)C(F)(F)F (centres undefined)	-33.91%
CO[C@H]1[C@@H]2CC[C@H]1CN(c1nc(C)nc3ccsc13)C2	7.911%
Cc1cnn(CC2CN(Cc3nc(-c4ccoc4)no3)CCO2)c1 (centres undefined)	8.998%
O=C(c1cccs1)N1CC[C@H]2C[C@@H](c3nnc(C4CC4)o3)O[C@@H]2C1	56.75%
c1cc(C2CCCN2CC2CC2)n[nH]1 (centres undefined)	1.213%
CCN(CC)C1CCN(C(=O)c2cc3cc(C)cc(C)c3nc2C)CC1.Cl	6.865%
CC(C)n1cnc2ccc(NC(=O)CCCn3cccn3)cc2c1=O	-15.69%
CN1C(=O)CC(c2ccccc2)C12CCN(CCO)CC2.O=C(O)C(F)(F)F (centres undefined)	13.27%
CC(C)Cc1cc(NC(=O)c2ccccc2)n(C)n1	19.61%
CNC[C@H]1CC[C@H](c2cc(CN(C)S(=O)(=O)N(C)C)n(C)n2)CC1.Cl	-16.56%
Cc1cnccc1CNCc1ccc(OC23CCCN(CC2)C3)cc1 (centres undefined)	-9.053%
O=C1CCCC2=C1C(c1ccccc1F)Nc1nonc1N2 (centres undefined)	-20.35%
CCCOCC(=O)N1CCCN(Cc2csc(CC)n2)CC1	22.03%
Cc1ccc(CNC(=O)NCc2nccn2C)c(OC(C)(C)C)c1	2.123%
Cc1nc(-n2nc(C3CC3)cc2NC(=O)C(C)C)[nH]c(=O)c1C	96.45%
COC(=O)N1C[C@H]2CC[C@@H]1CN(Cc1cscn1)C2	1.905%
Cc1cccnc1CN(C)C(C(=O)O)c1ccc(C(C)(C)C#N)cc1 (centres undefined)	35.15%

SMILES	Percent Effect
CC1CCCCN1C(=O)CN1CCN(c2ccc3nncn3n2)CC1 (centres undefined)	5.269%
COc1ccc(C[C@H]2CN(C(=O)c3ccc(C)nc3)CC[C@@H]2OC)cc1.O=C(O)C(F)(F)F	-2.913%
O=C(N1CCCCC1)N1CCN(CC(O)c2ccccc2)CC1 (centres undefined)	-21.19%
CN(Cc1cccnc1)C1CC2(CCN(c3ccccn3)CC2)C1.O=C(O)C(F)(F)F.O=C(O)C(F)(F)F.O=C(O)C(F)(F)F	-2.81%
COc1ccc(CN2CC[C@H]3[C@H]2CCN3C(=O)c2cnn(C)c2)cc1.O=C(O)C(F)(F)F	1.435%
CCCn1cc(-c2ccnc(NC3CCCc4ccccc43)n2)c(C)n1 (centres undefined)	98%
CC(C)OCCCN(Cc1cnn(C)c1)Cc1ccccn1.O=C(O)CC(O)(CC(=O)O)C(=O)O	-10.12%
CCCC(=O)N1C[C@@H]2CCN(c3cnccn3)C[C@@H]2C1.O=C(O)C(F)(F)F	-8.378%
CC(=O)N1CCCC(c2cccc(-n3ccnc3)n2)C1 (centres undefined)	-20.38%
CCCN1C[C@H]2CC[C@@H]1CN(Cc1ccc(Cn3cccn3)cc1)C2	25.45%
COc1ncccc1C(=O)N1CC[C@]2(C[C@@H](Oc3cccnc3)CO2)C1.O=C(O)C(F)(F)F.O=C(O)C(F)(F)F	-28%
c1ccc(CCN2CCCC2c2ccnc(Nc3cnccn3)n2)cc1 (centres undefined)	57.03%
CNc1nc(C2CCCN2)nc2c1CCN(S(=O)(=O)C1CCCCC1)C2.Cl (centres undefined)	12.62%
Cc1ccc(Cl)cc1N1CCC(CNC(=O)CCn2ccnn2)C1 (centres undefined)	62.44%
COc1ccc(CN2CCC3(CC2)NC(=O)CC3c2cnn(C)c2)cc1.O=C(O)C(F)(F)F (centres undefined)	-26.9%
CCOCC1c2c(ncn2C)CCN1C(=O)c1ccoc1 (centres undefined)	35.15%
CN1CCN(Cc2cccnc2)C(=O)C12CCN(Cc1ccco1)CC2.O=C(O)C(F)(F)F.O=C(O)C(F)(F)F.O=C(O)C(F)(F)F	5.064%
CCCOC1CCCN(c2nc(CC)nc3c2cnn3C)C1 (centres undefined)	77.82%
CN1CCN([C@@H]2CCN(CC3=Cc4cc(Cl)ccc4OC3)C[C@H]2O)CC1	-1.479%
CC(C)(CO)CNC(=O)c1cc(-c2cc[nH]n2)n2ccccc12.O=C(O)C(F)(F)F	10.76%
